Measurements as given in the supplement of paper PMC10981050.
“And” between values parts separate entries of the source, which are not always exact repeats. Identical values can stand only once. Counter-ions that a name gives are not always drawn.

Experiments:
Test in all cases: cell viability relative to vehicle control; higher = less cytotoxic
Details in all cases: 10 µM
K562 = test system: K562
Procedure, shortened: (§1)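 After removal of identity-inconsistent compounds, the Selleck bioactive, kinase and epigenetic probe libraries were screened on CRISPR-edited mutant clones and isogenic wild-type clones of four leukaemia lines. Plates were 384-well, each well holding 2000 cells in 50 µL medium and receiving a single 10 µM acoustically dispensed dose. CellTiter-Glo luminescence was read 48 h later, after the supernatant was taken off. Genedata Screener was used to express viability as percent of the on-plate vehicle control.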

MARIMO = test system: MARIMO
Procedure, shortened: as §1

MOLM14 = test system: MOLM14
Procedure, shortened: as §1

OCI-AML2 = test system: OCI-AML2
Procedure, shortened: as §1

Row | SMILES | cell viability (K562; SRSF2 genotype: SRSF2 P95H/wt) | cell viability (K562; SRSF2 genotype: SRSF2 wt/wt) [%] | cell viability (MARIMO; SRSF2 genotype: SRSF2 P95H/wt) [%] | cell viability (MARIMO; SRSF2 genotype: SRSF2 wt/wt) [%] | cell viability (MOLM14; SRSF2 genotype: SRSF2 P95H/wt) [%] | cell viability (MOLM14; SRSF2 genotype: SRSF2 wt/wt) [%] | cell viability (OCI-AML2; SRSF2 genotype: P95H/wt) [%] | cell viability (OCI-AML2; SRSF2 genotype: wt/wt) [%]
1 | Cc1ccc2c(=O)c3cccc(CC(=O)O)c3oc2c1C [DMXAA (Vadimezan)] | 90% and 87.7% | 90.5 | 89.9 | 102 | 85.4 | 87.8 | 88.9 | 93.1
2 | C[C@H](NC(=O)C(=O)Nc1ccccc1C(C)(C)C)C(=O)N[C@@H](CC(=O)O)C(=O)COc1c(F)c(F)cc(F)c1F | 106% and 107% | 108 | 111 | 107 | 90.2 | 101 | 111 | 106
3 | CCN(c1cc(-c2ccc(CN3CCOCC3)cc2)cc(C(=O)NCc2c(C)cc(C)[nH]c2=O)c1C)C1CCOCC1 [Tazemetostat (EPZ-6438)] | 92.9% and 95% | 94.2 | 93.3 | 102 | 89.5 | 93.3 | 105 | 99.6
4 | CC(C)OC(=O)CCC/C=C\C[C@@H]1[C@@H](CC[C@@H](O)CCc2ccccc2)[C@H](O)C[C@@H]1O [Latanoprost] | 93% and 96.4% | 90.1 | 89.6 | 92.5 | 88 | 103 | 97.8 | 98.3
5 | O=C(O)CCc1c[nH]c2ccccc12 [3-Indolepropionic acid] | 92.7% and 95.1% | 102 | 98.8 | 96.4 | 97.8 | 96.9 | 103 | 98.3
6 | OC[C@H]1OC(O)[C@H](O)[C@@H](O)[C@H]1O (stereo partly drawn) [D-Galactose] | 101% and 103% | 98.2 | 103 | 105 | 103 | 103 | 105 | 108
7 | CC(O)C(O)c1cnc2nc(N)[nH]c(=O)c2n1 (centres undefined) [6-Biopterin] | 98.5% and 106% | 108 | 104 | 107 | 109 | 106 | 104 | 104
8 | Cc1cc(Nc2ncc3c(n2)N(C)C(=O)N(c2cc(NC(=O)c4cccc(C(F)(F)F)c4)ccc2C)C3)n(C)n1 [Pluripotin (SC1)] | 35.1% and 35.2% | 30.4 | 22.1 | 21.8 | 7.16 | 7.23 | 12.7 | 20.3
9 | C[C@@]1(c2cc(-c3cncnc3)c(F)cc2F)CCSC(N)=N1 | 100% and 99.9% | 100 | 104 | 105 | 92.2 | 102 | 100 | 99.2
10 | NC1=N[C@@]2(c3cc(NC(=O)c4ccc(F)cn4)ccc3F)COC[C@H]2CS1 | 94.7% and 91.1% | 86.1 | 89.6 | 98.4 | 99.7 | 94.2 | 94.4 | 92.6
11 | C[C@H](CCC(=O)O)[C@H]1CC[C@H]2[C@@H]3CC[C@@H]4C[C@H](O)CC[C@]4(C)[C@H]3C[C@H](O)[C@]12C [Deoxycholic acid] | 94.9% and 86.4% | 87.3 | 93.7 | 103 | 94.7 | 95 | 94.5 | 93
12 | Cn1nnc(-c2ccc3c(c2)[nH]c2nc(Cc4ccccc4)nc(NC4CCC(N)CC4)c23)n1 (centres undefined) | 0.17% | 0.16 | 0.14 | 0.19 | 0.11 | 0.13 | 0.18 | 0.13
13 | C[C@@H]1O[C@@H](O[C@H]2[C@H](Oc3cc(O)c4c(c3)O[C@H](c3ccc(O)cc3)CC4=O)O[C@H](CO)[C@@H](O)[C@@H]2O)[C@H](O)[C@H](O)[C@H]1O [Naringin (Naringoside)] | 101% and 119% | 111 | 102 | 107 | 106 | 109 | 112 | 100
14 | CONC(=O)c1ccccc1Nc1cc(Nc2cc(C)nn2C(C)C)ncc1Cl | 91.8% and 101% | 105 | 93.2 | 101 | 82.9 | 102 | 95.8 | 103
15 | O=C[C@H](O)[C@H]1OC(=O)[C@@H](O)[C@H]1O [D-Glucurone] | 90.4% and 88.2% | 86.3 | 84.2 | 95.1 | 88.8 | 88.3 | 88.8 | 94.2
16 | CC(=O)OCC(=O)[C@@]1(O)[C@H](C)C[C@H]2[C@@H]3CCC4=CC(=O)C=C[C@]4(C)[C@@]3(F)[C@@H](O)C[C@@]21C [Dexamethasone acetate] | 105% and 106% | 106 | 105 | 104 | 103 | 95.5 | 106 | 109
17 | CC(O)c1cc(C(=O)N[C@@H](C)Cn2ccc(-c3ccc(C#N)c(Cl)c3)n2)n[nH]1 (some centres undefined) | 87.9% and 91.4% | 93.3 | 90.6 | 93.5 | 98.8 | 98 | 91.4 | 102
18 | CNC1CCCN(c2c(F)cc3c(=O)c(C(=O)O)cn(C4CC4)c3c2OC)C1 (centres undefined) [Balofloxacin] | 104% and 108% | 105 | 107 | 105 | 107 | 109 | 106 | 94.3
19 | O=C([O-])c1ccccc1O.[Na+] [Sodium salicylate] | 93.7% and 88.7% | 85.5 | 94.4 | 97 | 97 | 94.1 | 91.2 | 98

Row | SMILES | cell viability (K562; SRSF2 genotype: SRSF2 P95H/wt) | cell viability (K562; SRSF2 genotype: SRSF2 wt/wt) [%] | cell viability (MARIMO; SRSF2 genotype: SRSF2 P95H/wt) [%] | cell viability (MARIMO; SRSF2 genotype: SRSF2 wt/wt) [%] | cell viability (MOLM14; SRSF2 genotype: SRSF2 P95H/wt) [%] | cell viability (MOLM14; SRSF2 genotype: SRSF2 wt/wt) [%] | cell viability (OCI-AML2; SRSF2 genotype: P95H/wt) [%] | cell viability (OCI-AML2; SRSF2 genotype: wt/wt) [%]
20 | CC(C)(O)C1CCC(C)(C2C(O)CC3(C)C4CC(O)C5C(C)(C)C(O)CCC56CC46CCC23C)O1 (centres undefined) [Cyclogalegenol] | 93.6% and 88.3% | 89.8 | 93.5 | 104 | 94 | 95.7 | 97.4 | 103
21 | COC(=O)N[C@H](C(=O)N1CC2(CC2)C[C@H]1c1nc(-c2ccc3c(c2)C(F)(F)c2cc(-c4ccc5[nH]c([C@@H]6[C@H]7CC[C@H](C7)N6C(=O)[C@@H](NC(=O)OC)C(C)C)nc5c4)ccc2-3)c[nH]1)C(C)C [Ledipasvir (GS5885)] | 84.9% and 87.8% | 84.3 | 86.4 | 90.2 | 73.7 | 84.3 | 87.9 | 91.8
22 | CC(=O)OCC(=O)NCCCOc1cccc(CN2CCCCC2)c1 [Roxatidine acetate HCl] | 102% and 97.3% | 96.1 | 93.7 | 103 | 101 | 101 | 92 | 94.8
23 | C=CC(=O)N1CCC[C@@H](n2nc(-c3ccc(Oc4ccccc4)cc3)c(C(N)=O)c2N)C1 [Btk inhibitor 2] | 81.6% and 89.2% | 84.8 | 79.8 | 90.2 | 25.4 | 25.4 | 48.2 | 52.1
24 | O=NO [Sodium Nitrite] | 107% and 104% | 95.9 | 99.9 | 99.4 | 96.4 | 101 | 97.8 | 99.5
25 | COc1cc2c(cc1OC)[C@@H]1Cc3ccc(OC)c(OC)c3CN1CC2 [Rotundine] | 87.8% and 98.4% | 101 | 98.2 | 91.1 | 94 | 95.2 | 95.1 | 90.4
26 | Oc1ccc(/C=C/c2cc(O)cc(O)c2)cc1 [Resveratrol] | 83.1% and 92.7% | 91.6 | 70.1 | 79.6 | 73.4 | 80 | 67.2 | 72.8
27 | Cc1cc(C)c(S(=O)(=O)n2cc(C)cc2C)c(C)c1 | 90.6% and 98.6% | 95.1 | 90.8 | 88.4 | 84.7 | 92.2 | 99.7 | 102
28 | Cc1cc2c(s1)Nc1ccccc1N=C2N1CCN(C)CC1 [Olanzapine (Zyprexa)] | 95.8% and 89.5% | 90.7 | 92.5 | 102 | 93.8 | 95.8 | 81.7 | 92.2
29 | C[C@@H](CC[C@@]1(O)O[C@H]2C[C@H]3[C@@H]4CC[C@@H]5C[C@@H](O[C@@H]6O[C@H](CO)[C@H](O)[C@H](O)[C@H]6O[C@@H]6O[C@H](CO)[C@@H](O)[C@H](O)[C@H]6O)CC[C@]5(C)[C@H]4CC[C@]3(C)[C@H]2[C@@H]1C)CO[C@@H]1O[C@H](CO)[C@@H](O)[C@H](O)[C@H]1O [Timosaponin BII] | 93.3% and 90.7% | 89.5 | 102 | 107 | 96 | 93.5 | 49.8 | 73.6
30 | CN(CC(=O)N(Cc1ccc(C2CCCCC2)cc1)c1ccc(C(=O)NO)cc1)S(=O)(=O)c1c(F)c(F)c(F)c(F)c1F | 0.47% and 0.41% | 0.42 | 0.5 | 0.67 | 0.26 | 0.33 | 0.18 | 0.24
31 | CN(C)C(=O)C(CCN1CCC(O)(c2ccc(Cl)cc2)CC1)(c1ccccc1)c1ccccc1 [Loperamide hydrochloride] | 45.5% and 54.9% | 49.4 | 55.5 | 61.6 | 58.5 | 59.7 | 44.2 | 54.9
32 | COc1ccc(C[C@@H]2c3cc(Oc4cc(C[C@@H]5c6cc(OC)c(OC)cc6CCN5C)ccc4O)c(OC)cc3CCN2C)cc1 [Neferine] | 109% and 107% | 99 | 104 | 120 | 106 | 109 | 102 | 102
33 | C=CC[C@@H]1/C=C(\C)C[C@H](C)C[C@H](OC)[C@H]2O[C@@](O)(C(=O)C(=O)N3CCCC[C@H]3C(=O)O[C@H](/C(C)=C/[C@@H]3CC[C@@H](O)[C@H](OC)C3)[C@H](C)[C@@H](O)CC1=O)[C@H](C)C[C@@H]2OC [Tacrolimus (FK506)] | 90.3% and 93.4% | 84.9 | 94.3 | 97.2 | 92.2 | 96.3 | 91.4 | 98.2
34 | COc1cc2nc(N3CCN(C(=O)C4CCCO4)CC3)nc(N)c2cc1OC (centres undefined) [Terazosin HCl Dihydrate] | 101% and 95.7% | 97 | 101 | 105 | 99.1 | 96.2 | 94.8 | 103
35 | Cn1c(=O)cc(C(=O)Nc2ccc3c(c2)OCCO3)c2ccccc21 | 97.4% and 96% | 94 | 99 | 104 | 102 | 100 | 93.4 | 101
36 | C[C@@H](c1ncncc1F)[C@](O)(Cn1cncn1)c1ccc(F)cc1F [Voriconazole] | 102% and 99.5% | 99 | 107 | 106 | 99.5 | 101 | 104 | 108
37 | CO[C@@]12[C@H](COC(N)=O)C3=C(C(=O)C(C)=C(N)C3=O)N1C[C@@H]1N[C@@H]12 [Mitomycin C] | 17.1% and 28% | 21 | 5.24 | 2.95 | 0.73 | 0.37 | 0.41 | 0.98
38 | O=c1[nH]c(=O)n([C@H]2C[C@H](O)[C@@H](CO)O2)cc1C(F)(F)F [Trifluridine (Viroptic)] | 85.4% and 99.2% | 85.7 | 48.5 | 52.3 | 52.7 | 18.8 | 21.6 | 26.8
